Test results: PubChem BioAssay (NCI)
This is part of a sample that, as a whole, favours compounds with a hit. Of some 83,000 tested, about 20% had one in any assay.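 Step 1: grow cells in 96-well plates. Step 2: add test compound at a single concentration. Step 3: incubate 48 h. Step 4: record percent growth.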 Unmarked numbers belong to inactive results. The source made the active and inactive calls. How the source made its calls: active means growth percent below 10; inactive means the rest.

Tests used:
Assay in all cases: NCI-60 one-dose screen, 48 h (100 = growth as untreated, 0 = no growth, -100 = all killed)
Details in all cases: 10 µM unless noted
DU-145 prostate = test system: DU-145 prostate
K-562 leukemia = test system: K-562 leukemia
MALME-3M melanoma = test system: MALME-3M melanoma
MDA-MB-231 breast = test system: MDA-MB-231 breast
RXF 393 renal = test system: RXF 393 renal
SF-268 CNS = test system: SF-268 CNS
SF-295 CNS = test system: SF-295 CNS
SF-539 CNS = test system: SF-539 CNS
UACC-257 melanoma = test system: UACC-257 melanoma
M14 melanoma = test system: M14 melanoma
HCT-15 colon = test system: HCT-15 colon
HT29 colon = test system: HT29 colon
SNB-75 CNS = test system: SNB-75 CNS
SNB-19 CNS = test system: SNB-19 CNS
U251 CNS = test system: U251 CNS
PC-3 prostate = test system: PC-3 prostate
SK-MEL-5 melanoma = test system: SK-MEL-5 melanoma
UACC-62 melanoma = test system: UACC-62 melanoma
LOX IMVI melanoma = test system: LOX IMVI melanoma
SK-MEL-28 melanoma = test system: SK-MEL-28 melanoma

| Compound | growth (DU-145 prostate) | growth (K-562 leukemia) | growth (MALME-3M melanoma) | growth (MDA-MB-231 breast) | growth (RXF 393 renal) | growth (SF-268 CNS) | growth (SF-295 CNS) | growth (SF-539 CNS) | growth (UACC-257 melanoma) | growth (M14 melanoma) | growth (HCT-15 colon) | growth (HT29 colon) | growth (SNB-75 CNS) | growth (SNB-19 CNS) | growth (U251 CNS) | growth (PC-3 prostate) | growth (SK-MEL-5 melanoma) | growth (UACC-62 melanoma) | growth (LOX IMVI melanoma) | growth (SK-MEL-28 melanoma) |
| --- | --- | --- | --- | --- | --- | --- | --- | --- | --- | --- | --- | --- | --- | --- | --- | --- | --- | --- | --- | --- |
| O=c1c2c(=NCCN3CCCC3)cc3c(=O)n(CCCN4CCOCC4)c(=O)c4ccc(c(O)n1CCCN1CCOCC1)c2c4-3 | 2.23% (active) | 3.73% (active) | -70.7% (active) | -24.5% (active) | -66.3% (active) | -26.8% (active) | 1.07% (active) | -53.9% (active) | -14.3% (active) | -73.4% (active) | -11.8% (active) | -16.9% (active) | -88.8% (active) | 1.06% (active) | 5.11% (active) | -20.8% (active) | -14.9% (active) | -49.7% (active) | -6.84% (active) | -32.9% (active) |
| N#Cc1c(-c2cccc(F)c2)cc(-c2ccc(Br)s2)[nH]c1=O | 90.1% | 24.5% | 67.2% | 79.7% | 87.3% | 83.1% | 73.4% | 83.6% | 87.4% | 39.8% | 27.2% | 118% | 61.2% | 78.4% | 56.2% | 78.2% | 68.8% | 57.9% | 61.7% | 71.3% |
| COc1cc(/C=C2\C(=O)Nc3ccccc32)cc(OC)c1O | 92.5% | 7.58% (active) | 118% | 63.1% | 71.3% | 78.3% | 60.6% | 68.8% | 62.6% | 53.6% | 61.6% | 75.7% | 23.1% | 83.7% | 47% | 51.2% | 45.7% | 72.1% | 36.5% |  |
| Clc1ccccc1Nc1ccc2nnc(-c3ccncc3)n2n1 | 114% | 47.6% | 112% | 108% | 96.2% | 101% | 93.9% | 92.7% | 114% | 112% | 91.8% | 99.2% | 96.2% | 107% | 97.4% | 75.7% | 97.9% | 98.4% | 96.1% | 122% |
| COc1ccc2c(c1)c(=O)oc1c(C)c(OCC(C)=O)ccc12 | 86.8% | 102% | 112% | 114% | 103% | 85.6% | 93.9% | 94.3% | 96.2% | 112% | 86.7% | 103% | 108% | 101% | 90% | 83.3% | 103% | 64.3% | 94.7% | 106% |
| O=C(N/N=C/c1ccc(F)cc1)c1[nH]c2ccc(I)cc2c1-c1ccccc1 | 15.7% | 75.4% | 71.5% | 16.5% | 39.6% | 34.6% | 22.1% | -18.1% (active) | 93.3% | 28.4% | 18.7% | 12.5% | 51.7% | 12% | 20.4% | 20.6% | -30% (active) | 35.2% | 25.8% | 67.9% |
| O=S(=O)(Nc1ccc(Cl)c(Cl)c1)c1ccc(-c2cnc(C3CC3)o2)cc1 | 15.3% | 16.2% | 53.3% | 28.4% | -19.4% (active) | 47.7% | 14.9% | -13.5% (active) | 63.1% | 14.1% | 23.9% | 10.2% | -3.4% (active) | 30.9% | 22.1% | 14.2% | 25% | 26.8% | 45.6% |  |
| N#C/C(=C\c1ccc[nH]1)c1cc2ccccc2[nH]1 | 80% | 42.5% | 88% | 59.7% | 92.5% | 78.1% | 53.7% | 79.7% | 69.9% | 80.3% | 50.2% | 80.2% | 62.2% | 78.5% | 69.7% | 58% | 57.2% | 67.8% | 75.2% | 98.5% |
| COc1ccc(-c2nc3sccn3c2/C=C/C(=O)c2cc(OC)c(OC)c(OC)c2)cc1OC | 6.29% (active) | 13.9% | 37.7% | 31.7% | -1.12% (active) | 28.2% | 5.22% (active) | 24.6% | 24.5% | 7.09% (active) | 22% | 4.2% (active) | -8.25% (active) | 28.5% | 10% | 22.6% | 5.76% (active) | 15.3% | 9.65% (active) | 53.2% |
| Nc1cc(Br)c(-c2nnc(CCC(=O)c3nc4ccccc4[nH]3)o2)c(Br)c1 | 103% | 27% | 58.7% | 76.7% | 92.6% | 88.2% | 66.3% | 93.9% | 90.7% | 79.8% | 104% | 84.1% | 58.9% | 85.5% | 68.2% | 74.9% | 47.7% | 55.6% | 44.7% | 65.4% |
| COC(=O)c1c2c(c(C)[n+]([O-])c1C)C(=O)C=C(NCc1cccc(Cl)c1)C2=O | -98.3% (active) | -1.12% (active) | -96.9% (active) | -27.3% (active) | -32.1% (active) | -0.347% (active) | -96% (active) | -91.7% (active) | -88.5% (active) | -79.6% (active) | -66.9% (active) | 3.61% (active) | -95.4% (active) | -53.4% (active) | -20.7% (active) | -1.7% (active) | -97.1% (active) | -68% (active) | -57.5% (active) | -1.27% (active) |
| O=C(CCc1nnc2sc(-c3ccccc3)nn12)c1nc2ccccc2[nH]1 | 106% | 5.84% (active) | 93.7% | 97.2% | 107% | 116% | 77.1% | 78.9% | 100% | 96.3% | 98.5% | 62.1% | 83.9% | 104% | 88.7% | 85.7% | 92.4% | 102% | 88.3% | 103% |
| COc1cc(Cn2cc(F)c(=O)[nH]c2=O)cc(OC)c1 | 114% [50 µM] | 95.6% [50 µM] | 108% [50 µM] | 95.7% [50 µM] | 99.5% [50 µM] | 96.1% [50 µM] | 101% [50 µM] | 101% [50 µM] | 110% [50 µM] | 100% [50 µM] | 103% [50 µM] | 110% [50 µM] | 91.2% [50 µM] | 101% [50 µM] | 106% [50 µM] | 101% [50 µM] | 103% [50 µM] | 97.5% [50 µM] | 86.2% [50 µM] | 109% [50 µM] |
| CCOC(=O)n1cc(C2=C(c3cn(C)c4ccccc34)COC2=O)c2ccccc21 | -14.3% (active) | 5.86% (active) | 37.2% | 25.5% | 19.6% | 26% | 1.58% (active) | -16.3% (active) | 55.1% | 20.1% | 12.2% | 9.6% (active) | 26.4% | 30.5% | 14.9% | 28.3% | -7.08% (active) | 26.1% | 18.7% | 47.7% |
| O=C(N/N=C(\CS(=O)(=O)c1ccccc1)c1cc2cc(Br)ccc2oc1=O)c1ccccc1 | 105% | 112% | 111% | 94.2% | 126% | 98% | 98.6% | 101% | 107% | 106% | 99.8% | 103% | 89.8% | 103% | 97.7% | 95.5% | 103% | 95.2% | 99.1% | 99.3% |
| Nc1cccc2c(=S)c3ccccc3[nH]c12 | 113% | 91% | 102% | 68.3% | 95.1% | 92.5% | 97.3% | 96.9% | 99% | 102% | 95.4% | 117% | 94.6% | 89.8% | 104% | 82.5% | 91.4% | 87.6% | 88.5% | 114% |
